Experimental data taken from PubChem BioAssay AID1224862 (National Center for Advancing Translational Sciences (NCATS), 2016).
Records with an inconclusive call do not appear. A call without a number means that no potency is given here. Activity calls are given as the source filed them. Calls come from the whole dose curve; as a rule, active = well fitted cell-killing curve with a large enough effect; inconclusive = small, poorly fitted or top-dose-only effect, or effect the other way; inactive = flat fitted curve, though single readings scatter.

Experiment: Compound cytotoxicity measured by an ATP content assay as a counter-screen for lead compounds in human astrocytoma cell line (SNB-19)
Procedure, shortened: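 Cell viability was measured as ATP content by luminescence in SNB-19 astrocytoma cells in RPMI 1640 with 10% FBS. Compounds were incubated for set times such as 6, 24 or 72 h, and cytotoxicity was expressed as percent inhibition.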

SMILES	Potency
NC(=O)c1cccc2[nH]c(-c3ccc([C@H]4CCCN4)cc3F)nc12	5.48 µM (active)
O=C(O)[C@H](CC(=O)N1C[C@@H]2CCCC[C@H]2C1)Cc1ccccc1	inactive
O=C(c1ccccc1)c1ccc2n1CCC2C(=O)O (stereo not drawn)	inactive
CCCCCCCC/C=C/C(=O)O	inactive
CCN1CCC(n2cc(CNc3cc(Cl)c4ncc(C#N)c(Nc5ccc(F)c(Cl)c5)c4c3)nn2)CC1	inactive
CC(=C(CCOC(=O)C(C)C)SSC(CCOC(=O)C(C)C)=C(C)N(C=O)Cc1cnc(C)nc1N)N(C=O)Cc1cnc(C)nc1N	inactive
COc1ccc2nc(NC(=O)Nc3ccccc3)sc2c1	19.5 µM (active)
CN(C)CCCSc1ccccc1NC(=O)/C=C/c1ccccc1	inactive
CS(=O)(=O)c1ccc(-c2cn3ccccc3n2)cc1	12.3 µM (active)
CC(C)(C)COc1ccc(-n2cc(C(=O)O)cn2)cc1C#N	inactive
O=C(Nc1cc2cc[nH]c2cn1)c1ccccc1	0.388 µM (active)
CCC(C(=O)O)c1ccc(N2Cc3ccccc3C2=O)cc1 (stereo not drawn)	inactive
Clc1ccccc1-c1nc(-c2ccncc2)no1	inactive
O=C(OCc1ccccc1)c1ccc(O)cc1	inactive
Nc1ccc(N=Nc2ccccc2)c(N)n1	inactive
CC(=NNC(=S)N1CCC1)c1ccccn1	inactive
CC[C@]1(O)C[C@H]2CN(CCc3c([nH]c4ccccc34)[C@@](C(=O)OC)(c3cc4c(cc3OC)N(C=O)[C@H]3[C@@](O)(C(=O)OC)[C@H](OC(C)=O)[C@]5(CC)C=CCN6CC[C@]43[C@@H]65)C2)C1	inactive
CC(C(=O)O)c1ccc(C(=O)c2cccs2)cc1 (stereo not drawn)	inactive
O[C@@H](COc1cccc2ncccc12)CN1CCN(C2c3ccccc3[C@@H]3[C@H](c4ccccc42)C3(F)F)CC1 (stereo partly drawn)	inactive

SMILES	Potency
Cc1csc(NC(=O)c2sc3nc4c(c(C(F)(F)F)c3c2N)CCC4)n1	4.35 µM (active)
Nc1cc(C(F)(F)F)ccc1S	inactive
O=C(O)CCC(=O)c1ccc(-c2ccccc2)cc1	inactive
O=c1oc2cc(O)ccc2s1	inactive
Nc1ncnc2c1ncn2[C@@H]1O[C@@H](CO)[C@H](O)[C@H]1O	inactive
c1ccc(CCNc2nc(-c3ccccc3)cs2)cc1	inactive
O=C1c2ccccc2C(=O)c2c1ccc(O)c2O	inactive
O=C(O)c1cccc(-c2noc(-c3ccccc3F)n2)c1	5.48 µM (active)
CCCCCNC(=O)N1CCC(CN(Cc2ccc(Cl)cc2)Cc2ccc([N+](=O)[O-])s2)C1 (stereo not drawn)	inactive
Cc1ccc(O)c(N=Nc2ccccc2)n1	7.74 µM (active)
COc1cc2nc(-c3ccc(N4CCN(C)CC4)cc3)nc(NCCN3CCOCC3)c2cc1OC	inactive
Cc1oncc1C(=O)Nc1ccc(C(F)(F)F)cc1	inactive
Cc1ccc(C(=O)c2ccc(CC(=O)O)n2C)cc1	inactive
O=C(O)Cc1ccc(-c2ccccc2)cc1	inactive
CC(C)(C)OC(=O)CN(Cc1ccc(Cl)cc1)Cc1ccc([N+](=O)[O-])s1	inactive
CCN1/C(=C/C=C/c2sc3ccccc3[n+]2CC)Sc2ccccc21	inactive
CN(C)c1cc(NC(=O)CNC(C)(C)C)c(O)c2c1C[C@@H]1C[C@H]3[C@H](N(C)C)C(=O)C(C(N)=O)=C(O)[C@@]3(O)C(=O)C1=C2O	inactive
CO[C@H]1C(=O)[C@]2(C)[C@@H](OC)C[C@H]3OC[C@@]3(OC(C)=O)[C@H]2[C@H](OC(=O)c2ccccc2)[C@]2(O)C[C@H](OC(=O)[C@H](O)[C@@H](NC(=O)OC(C)(C)C)c3ccccc3)C(C)=C1C2(C)C	inactive
O=C(Nc1ccc(C(=O)O)c(O)c1)c1ccccc1	inactive
